The nature of assay [1]: A CellTox Green Cytotoxicity Assay to monitor cytotoxicity in HEK293 cells - 40 hour (AID 1224871). Also: nearly all actives have a fitted effect of over 45% in size. The gist of the method: (§1)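 Fluorescence from a DNA-binding dye excluded by viable cells was measured repeatedly in the same HEK293 wells (600 cells/well) during continuous compound exposure at 37 C. Each assay gives one read point: 0, 8, 16, 24, 32 or 40 h.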
The nature of assay [2]: qHTS RealTime-Glo MT Cell Viability Assay in HEK293 cells - 16 hour (AID 1224872). Also: nearly all actives have a fitted effect of over 50% in size. Also: potency is read from the fitted curve at half-maximal effect. The gist of the method:
(§2)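 Nonlytic real-time viability readout: viable cells convert prosubstrate to NanoLuc substrate, giving luminescence proportional to live cell number. HEK293, 600 cells/well, compound added after 5 h, continuous culture at 37 C.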

A short description of assay [3]: qHTS RealTime-Glo MT Cell Viability Assay in HepG2 cells - 8 hour (AID 1224873). Also: nearly all actives have a fitted effect of over 55% in size. Summed up: (§3)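 HepG2 cells (600/well) mixed with RealTime-Glo MT reagent, settled 5 h at 37 C/5% CO2 before compound addition. Nonlytic NanoLuc luminescence from viable-cell prosubstrate reduction read repeatedly during 40 h treatment at 37 C.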
Assay [4] in a line: qHTS RealTime-Glo MT Cell Viability Assay in HEK293 cells - 40 hour (AID 1224874). Also: nearly all actives have a fitted effect of over 50% in size. Also: potency is read from the fitted curve at half-maximal effect. The following applies: RealTime-Glo luminescence; max response: stronger effect = lower value. Summed up:
(§4)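 Luminescence, which tracks viable cell number through reduction of the prosubstrate to a NanoLuc substrate, was read over continuous 37 C culture. Cells (600/well) were premixed with reagent and rested 5 h before 23 nL of compound in DMSO was pinned.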

Assay [5] is described as follows: A CellTox Green Cytotoxicity Assay to monitor cytotoxicity in HEK293 cells - 24 hour (AID 1224875). Also: nearly all actives have a fitted effect of over 45% in size. Also: potency is read from the fitted curve at half-maximal effect. The gist of the method:
as §1

Assay [6] can be described thus: A CellTox Green Cytotoxicity Assay to monitor cytotoxicity in HepG2 cells - 16 hour (AID 1224876). Also: nearly all actives have a fitted effect of over 45% in size. Also: potency is read from the fitted curve at half-maximal effect. The gist of the method:
(§5)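 Real-time cytotoxicity: fluorescence of a cell-impermeant cyanine dye binding DNA of dead HepG2 cells, measured repeatedly (0–40 h) during compound exposure at 37 C. Cells seeded 600/well with reagent, dosed after 5 h.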

A short description of assay [7]: qHTS RealTime-Glo MT Cell Viability Assay in HepG2 cells - 32 hour (AID 1224877). Also: nearly all actives have a fitted effect of over 55% in size. The gist of the method: (§6)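 Luminescence read-out: viable HepG2 cells reduce a prosubstrate to a NanoLuc substrate, giving a signal proportional to live cell number. Reads taken at 0, 8, 16, 24, 32 and 40 h of compound exposure at 37 C.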
The nature of assay [8]: A CellTox Green Cytotoxicity Assay to monitor cytotoxicity in HepG2 cells - 24 hour (AID 1224878). Also: nearly all actives have a fitted effect of over 45% in size. Also: potency is read from the fitted curve at half-maximal effect. Summed up:
as §5

Assay [9] in a line: A CellTox Green Cytotoxicity Assay to monitor cytotoxicity in HepG2 cells - 40 hour (AID 1224879). Also: nearly all actives have a fitted effect of over 40% in size. Also: potency is read from the fitted curve at half-maximal effect. The gist of the method:
as §5

Assay [10] is described as follows: qHTS RealTime-Glo MT Cell Viability Assay in HEK293 cells - 0 hour (AID 1224880). Also: nearly all actives have a fitted effect of over 45% in size. Also: potency is read from the fitted curve at half-maximal effect. Summed up: as §4
A short description of assay [11]: A CellTox Green Cytotoxicity Assay to monitor cytotoxicity in HEK293 cells - 32 hour (AID 1224881). Also: nearly all actives have a fitted effect of over 40% in size. Also: potency is read from the fitted curve at half-maximal effect. The gist of the method: as §1
Assay [12] in a line: A CellTox Green Cytotoxicity Assay to monitor cytotoxicity in HepG2 cells - 0 hour (AID 1224882). Also: nearly all actives have a fitted effect of over 35% in size. Also: potency is read from the fitted curve at half-maximal effect. Summed up: as §5
Assay [13] can be described thus: A CellTox Green Cytotoxicity Assay to monitor cytotoxicity in HepG2 cells - 32 hour (AID 1224883). Also: nearly all actives have a fitted effect of over 50% in size. Also: potency is read from the fitted curve at half-maximal effect. The gist of the method:
as §5

Assay [14] in a line: qHTS RealTime-Glo MT Cell Viability Assay in HepG2 cells - 16 hour (AID 1224885). Also: nearly all actives have a fitted effect of over 50% in size. Also: potency is read from the fitted curve at half-maximal effect. Summed up: as §6
The nature of assay [15]: qHTS RealTime-Glo MT Cell Viability Assay in HEK293 cells - 24 hour (AID 1224886). Also: nearly all actives have a fitted effect of over 50% in size. Also: potency is read from the fitted curve at half-maximal effect. The gist of the method:
as §2

The nature of assay [16]: qHTS RealTime-Glo MT Cell Viability Assay in HEK293 cells - 8 hour (AID 1224887). Also: nearly all actives have a fitted effect of over 50% in size. Also: potency is read from the fitted curve at half-maximal effect. The gist of the method: as §4
A short description of assay [17]: A CellTox Green Cytotoxicity Assay to monitor cytotoxicity in HEK293 cells - 16 hour (AID 1224888). Also: nearly all actives have a fitted effect of over 35% in size. Also: potency is read from the fitted curve at half-maximal effect. Summed up:
as §1

Assay [18] in a line: qHTS RealTime-Glo MT Cell Viability Assay in HepG2 cells - 0 hour (AID 1224889). Also: nearly all actives have a fitted effect of over 50% in size. Also: potency is read from the fitted curve at half-maximal effect. Summed up:
as §6

Assay [19] in a line: A CellTox Green Cytotoxicity Assay to monitor cytotoxicity in HEK293 cells - 8 hour (AID 1224884). Also: nearly all actives have a fitted effect of over 35% in size. Also: potency is read from the fitted curve at half-maximal effect. The gist of the method:
as §1

Assay [20] is described as follows: qHTS RealTime-Glo MT Cell Viability Assay in HepG2 cells - 40 hour (AID 1224870). Also: nearly all actives have a fitted effect of over 50% in size. Also: potency is read from the fitted curve at half-maximal effect. The gist of the method:
as §3

“And” between values parts separate entries of the source, which are not always exact repeats. Equal entries are not always repeated. A number with no mark means an inactive call. Records with an inconclusive call do not appear. The source made the active and inactive calls. Calls follow the shape of the dose curve; as a rule, active = well fitted curve in the direction sought with a large enough effect in the repeat runs; inconclusive = weak or mixed curves; inactive = no such curve, though single readings can be large; an effect the other way counts as inactive or inconclusive.
% is scaled to controls: 0 for no effect and ±100 for the full control effect.

As for `CC(=O)Nc1cc(S(=O)(=O)O)cc2cc(S(=O)(=O)O)c(N=Nc3ccccc3)c(O)c12`, the Potency result in assay [1], in [2], in [3], in assay [5], in [6] and in assay [7] was “inactive” throughout. Further, the Potency entry in assay [8], in [9], in assay [10], in assay [11], in assay [12] and in assay [13] was “inactive” throughout. Besides, the Potency entry in assay [14], in [15], in assay [16], in assay [17] and in assay [18] was “inactive” each time. For the same compound, the max response in assay [4] is -17.9%.
For `CN1C[C@H](C(=O)N[C@]2(C)O[C@@]3(O)[C@@H]4CCCN4C(=O)[C@H](Cc4ccccc4)N3C2=O)C[C@@H]2c3cccc4[nH]cc(c34)C[C@H]21`, the Potency in assay [2] was 23.9 µM (active); in assay [4] it was 12 µM (active); in assay [15], 21.3 µM (active); in [16] it was 23.9 µM (active). The Potency result in assay [10], in assay [12], in [19], in assay [17] and in assay [18] was “inactive” throughout.
As for `COC(=O)C1=C(C)NC(C)=C(C(=O)O[C@@H]2CCCN(Cc3ccccc3)C2)[C@@H]1c1cccc([N+](=O)[O-])c1`, the Potency entry in assay [1], in assay [5], in assay [6], in [9], in assay [11] and in assay [12] was “inactive” in each case. Further, the Potency entry in assay [13], in assay [19], in assay [15], in assay [16] and in [17] was “inactive” each time. Moreover, the max response in assay [4] was -29.2%. Besides, the Potency was 8.49 µM (active) in assay [10] and 5.35 µM (active) in assay [18].
Turning to `Oc1ccc(Cl)c2cccnc12`, the Potency entry in assay [20], in assay [2], in assay [3], in assay [5], in assay [6] and in assay [8] was “inactive” in each case. For the same compound, the Potency result in assay [10], in assay [11], in assay [12], in assay [19], in assay [14] and in assay [15] was “inactive” each time. For the same compound, the Potency result in assay [16], in assay [17] and in [18] was “inactive” each time.
For `Cc1cc(O)ccc1O`, the Potency result in assay [20], in [3], in assay [6], in assay [7], in assay [8] and in assay [9] was “inactive” throughout. The Potency entry in assay [10], in [12], in assay [13], in assay [19], in [14] and in assay [18] was “inactive” in each case.
As to `O=c1cc(-c2ccccc2)oc2cc(O)cc(O)c12`, the Potency result in assay [1], in assay [5], in assay [6], in [10], in assay [11] and in assay [12] was “inactive” each time. The Potency result in assay [19] and in [17] was “inactive” in each case.
Take `COc1ccccc1N1CCN(CC(O)COc2cccc3ccccc23)CC1` (stereo not given): the Potency result in assay [1], in assay [3], in assay [5], in [10], in [11] and in [12] was “inactive” in each case. In addition, the Potency result in [14], in [16] and in [17] was “inactive” each time. Besides, the Potency was 30.1 µM (active) in assay [9] and 26.8 µM (active) in assay [13].
For the compound `Cc1cc(O)c(C)c(C)c1O`, the Potency entry in assay [20], in assay [6], in assay [9], in [10], in [12] and in assay [13] was “inactive” throughout. Moreover, the Potency result in assay [14], in [17] and in assay [18] was “inactive” in each case.
On to `CN1C(=O)N(c2ccccc2Br)Cc2cnc(Nc3ccc4c(c3)OCC(CO)O4)nc21` (stereo not given), for which the Potency entry in [1], in assay [5], in assay [6], in assay [10], in [11] and in [12] was “inactive” each time. Further, the Potency result in assay [19] and in assay [17] was “inactive” each time. The Potency is 6.92 µM (active) in assay [2], 4.36 µM (active) in assay [4], 6.92 µM (active) in [15] and 17.4 µM (active) in assay [16].
In the case of `CC(C)c1nc(CN(C)C(=O)N[C@H](C(=O)N[C@@H](Cc2ccccc2)C[C@H](O)[C@H](Cc2ccccc2)NC(=O)OCc2cncs2)C(C)C)cs1`, the Potency result in [20], in assay [3], in assay [6], in [7], in assay [8] and in assay [10] was “inactive” each time. Moreover, the Potency entry in assay [12], in [19], in assay [14], in assay [17] and in [18] was “inactive” throughout. Moreover, the Potency in assay [4], in [9] and in assay [15] was 21.3 µM (active) throughout.
`C[C@@H](O[C@H]1OCCN(Cc2n[nH]c(=O)[nH]2)[C@H]1c1ccc(F)cc1)c1cc(C(F)(F)F)cc(C(F)(F)F)c1`: the Potency in assay [20] is 21.3 µM (active); in assay [2] it was 19 µM (active); in assay [4] it was 16.9 µM (active); in [6], 16.9 µM (active); in assay [8], 15.1 µM (active); in [9], 16.9 µM (active). Further, the Potency is 16.9 µM (active) in assay [13], 19 µM (active) in assay [14] and 16.9 µM (active) in [15]. In addition, the Potency entry in [10], in [12], in assay [19], in assay [17] and in assay [18] was “inactive” in each case.
As to `CN(C)CCC=C1c2ccccc2C=Cc2ccccc21`, the Potency entry in assay [20], in [2], in [3], in assay [5], in assay [7] and in assay [11] was “inactive” throughout. The Potency result in assay [12], in [14], in [15], in assay [16] and in assay [17] was “inactive” in each case. Also, the Potency in assay [6], in assay [8] and in [13] was 23.9 µM (active) throughout.
As to `C[C@@H]1CC(=O)NN=C1c1ccc(NN=C(C#N)C#N)cc1`, the Potency entry in assay [1], in assay [5], in assay [6], in assay [8], in assay [11] and in assay [12] was “inactive” each time. Also, the Potency result in assay [15], in assay [16] and in assay [17] was “inactive” in each case. Also, the Potency was 15.1 µM (active) and 13.4 µM (active) in assay [9]; 16.9 µM (active) and 10.7 µM (active) in assay [13].
With `COC(=O)[C@H]1[C@H]2C[C@@H]3c4[nH]c5cc(OC)ccc5c4CCN3C[C@H]2C[C@@H](OC(=O)/C=C/c2ccc(O)c(OC)c2)[C@@H]1OC`, the Potency entry in assay [20], in assay [7], in assay [10], in [14] and in assay [18] was “inactive” each time. The Potency in [5] is 16.9 µM (active); in assay [6], 23.9 µM (active); in assay [8], 26.8 µM (active); in assay [9], 23.9 µM (active); in assay [11], 19 µM (active); in [12], 26.8 µM (active). Besides, the Potency in assay [13] is 23.9 µM (active); in assay [19] it was 19 µM (active); in assay [17] it was 16.9 µM (active).

Values taken from PubChem BioAssay (Tox21).
